# Laboratory results published in PubChem BioAssay (NCI).
# Compounds without any hit were thinned out: in the full panel of roughly 83,000, 20% have a hit.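 Each cell line was grown in a 96-well plate and treated with one concentration of compound for 48 hours. Values below 10 were considered active.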 A number with no mark means an inactive call. Calls of active or inactive are those of the source.
# Tests used:
# Experiment in all cases: NCI-60 one-dose screen, 48 h (100 = growth as untreated, 0 = no growth, -100 = all killed)
# Conditions in all cases: 10 µM unless noted
# NCI-H23 lung = tested on: NCI-H23 lung
# NCI-H226 lung = tested on: NCI-H226 lung
# NCI-H322M lung = tested on: NCI-H322M lung
# HOP-62 NSCLC = tested on: HOP-62 NSCLC
# NCI-H460 lung = tested on: NCI-H460 lung
# HOP-92 NSCLC = tested on: HOP-92 NSCLC
# NCI-H522 lung = tested on: NCI-H522 lung
# A549/ATCC NSCLC = tested on: A549/ATCC NSCLC
# 786-0 renal = tested on: 786-0 renal
# COLO 205 colon = tested on: COLO 205 colon
# DU-145 prostate = tested on: DU-145 prostate
# K-562 leukemia = tested on: K-562 leukemia
# MALME-3M melanoma = tested on: MALME-3M melanoma
# MDA-MB-231 breast = tested on: MDA-MB-231 breast
# RXF 393 renal = tested on: RXF 393 renal
# SF-268 CNS = tested on: SF-268 CNS
# SF-295 CNS = tested on: SF-295 CNS
# SF-539 CNS = tested on: SF-539 CNS
# UACC-257 melanoma = tested on: UACC-257 melanoma
# M14 melanoma = tested on: M14 melanoma
Structure (SMILES),growth (NCI-H23 lung),growth (NCI-H226 lung),growth (NCI-H322M lung),growth (HOP-62 NSCLC),growth (NCI-H460 lung),growth (HOP-92 NSCLC),growth (NCI-H522 lung),growth (A549/ATCC NSCLC),growth (786-0 renal),growth (COLO 205 colon),growth (DU-145 prostate),growth (K-562 leukemia),growth (MALME-3M melanoma),growth (MDA-MB-231 breast),growth (RXF 393 renal),growth (SF-268 CNS),growth (SF-295 CNS),growth (SF-539 CNS),growth (UACC-257 melanoma),growth (M14 melanoma)
Cc1cscc(C)c1=S,77.2%,103%,87%,99.6%,48.7%,108%,50.8%,88.1%,103%,96.2%,4.23% (active),96%,96.1%,97.8%,71.2%,95.7%,76%,96.9%,89%,93.1%
Oc1c(Cl)cc(Cl)c2ccc(Cn3cc(-c4cccc(C(F)(F)F)c4)nn3)nc12,90%,90.1%,102%,97.5%,101%,55.8%,-3.26% (active),97.9%,95.6%,92.9%,63%,5.87% (active),75.8%,101%,33.7%,88.9%,99%,75.2%,69.1%,62.4%
O=C(CCC(=O)c1nc2ncccc2[nH]1)NN1C(=O)CSC1c1ccc(Cl)cc1 (stereo not given),91.4%,95.9%,93.5%,93.9%,102%,111%,83%,97.3%,101%,116%,103%,98.2%,93%,98%,103%,91.2%,108%,103%,105%,98%
CCn1cc(C2=C(c3cn(C)c4ncccc34)C(=O)NC2=O)c2cccnc21,66.3%,57.5%,79.6%,73.1%,44.5%,81.4%,83.9%,65%,50.5%,49%,80.1%,100%,73.8%,61.2%,76.9%,75.6%,61.4%,72%,102%,81.8%
CCCCNC1=C(OCC)C(=O)c2ccccc2C1=O,83.5%,105%,103%,125%,92.6%,74.5%,98.4%,99.2%,94.8%,116%,104%,126%,121%,98.9%,92.8%,97.3%,103%,112%,95.7%,95.5%
COc1ccc2c(c1)c(-c1cc(-c3cn(C)c4ccc(OC)cc34)on1)cn2C,84.1%,88%,96.6%,141%,109%,59%,90.2%,109%,102%,112%,114%,98.5%,106%,100%,119%,102%,101%,101%,107%,90.1%
O=c1[nH]c(-c2ccc(Cl)cc2)cn1-c1ccc(-n2cc(-c3ccc(Cl)cc3)[nH]c2=O)cc1,95.9%,91.1%,115%,99.8%,115%,99.1%,112%,93.4%,96.4%,111%,108%,113%,97.9%,94.7%,113%,109%,101%,104%,101%,99.2%
FC(F)(F)c1[nH]ncc1-c1nc2c(N3CCCCC3)cc3[nH]ncc3c2c2c1CCCC2,-9.72% (active),2.93% (active),-2.53% (active),-8.3% (active),3.42% (active),-10.2% (active),-28.4% (active),5.13% (active),-1.84% (active),-33.7% (active),10.2%,14.1%,0.904% (active),3.41% (active),-92% (active),-11.7% (active),7.04% (active),-72.2% (active),0.68% (active),2% (active)
CC[C@H](C)[C@H](NC(=O)[C@H](CCCNC(=N)N)NC(=O)[C@H](Cc1c[nH]c2ccccc12)NC(=O)[C@@H](NC(=O)[C@H](CCCCN)NC(=O)[C@H](CCCCN)NC(=O)[C@@H](NC(=O)[C@@H](NC(=O)[C@@H](NC(=O)[C@H](CCCCN)NC(=O)[C@H](Cc1ccccc1)NC(=O)[C@H](CCCCN)NC(=O)[C@H](CCCCN)NC(=O)[C@H](Cc1ccccc1)NC(=O)[C@@H](NC(=O)[C@@H](N)CCCCN)[C@@H](C)CC)[C@@H](C)O)[C@@H](C)CC)[C@@H](C)CC)C(C)C)C(=O)N[C@@H](Cc1ccccc1)C(=O)NCC(=O)N[C@@H](CCCNC(=N)N)C(=O)N[C@@H](Cc1ccccc1)C(N)=O,-37.9% (active),1.83% (active),-50.5% (active),-41.7% (active),-5.53% (active),-20.3% (active),14.1%,-40.6% (active),-31.3% (active),-55.3% (active),-64.4% (active),4.14% (active),-64.4% (active),-70.6% (active),-2.96% (active),-23.2% (active),-34.1% (active),-69.8% (active),47.3%,-18.4% (active)
O=C(O)c1cn(C2CC2)c2cc(N3CCN(C(=O)N/N=C/c4ccccc4)CC3)c(F)cc2c1=O,97.1%,88%,100%,107%,109%,89%,78%,106%,93.6%,114%,104%,89.1%,92.9%,120%,104%,96.8%,106%,110%,89.3%,108%
Cn1ncc2ccc(-c3nc(-c4ccccc4)[nH]c3-c3n[nH]c(=O)n3C3CC3)cc21,93.7%,97.7%,111%,95.1%,99.4%,61.3%,81.5%,93.7%,88.8%,109%,106%,101%,95.6%,98%,106%,102%,101%,97.6%,94.9%,88.4%
C=C(c1ccc(C(=O)O)cn1)c1cc2c(cc1C)C(C)(C)CCC2(C)C,80.3%,81%,108%,87.3%,92.4%,71.5%,65.4%,57.3%,114%,109%,93.7%,92.3%,76.9%,93.8%,102%,76.5%,83.2%,86.3%,84%,88.5%
COc1ccc(Cc2nnc(Nc3nc4ccccc4s3)s2)cc1,93%,98.3%,89.1%,108%,102%,85%,100%,99.4%,98.1%,111%,109%,64.8%,100%,98%,97.8%,103%,92.9%,93.9%,99.9%,102%
COCC[C@H]1CCC/C=C/[C@@H]2C[C@H](O)C[C@H]2[C@H](O)/C=C/C(=O)O1,6.07% (active),-40.4% (active),29.7%,31.5%,15.1%,-8.55% (active),-28.6% (active),13.6%,-45.9% (active),-64.4% (active),6.25% (active),10.4%,-24.4% (active),-85.5% (active),-4.97% (active),12.6%,-2.69% (active),28.3%,16.7%,9.75% (active)
N#Cc1c(-c2ccccc2)c(C#N)c2c(C#N)c(N)nn2c1N,72.2%,74%,83.5%,40.2%,19.7%,27.1%,13.1%,38.7%,53.4%,29.4%,78.6%,6.77% (active),39.6%,33.6%,69.8%,56.3%,33.4%,37.2%,51.1%,32.9%
